In PubChem BioAssay (NCI):
This is part of a sample that, as a whole, favours compounds with a hit. Of some 79,000 tested, about 15% had one in any assay. Rule as the data show it: active = growth inhibition above about 70%; inactive = the rest.

Legend:
[1] = NCI Yeast Anticancer Drug Screen. Data for the rad50 strain (AID 155);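 also: 0% = growth of vehicle-only cultures of the same strain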; conditions: S. cerevisiae rad50 strain growth inhibition; at 50.0 µM; hits give high values
Method in brief: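 Cells are treated with compound, grown, and their growth is then scored against vehicle-only cultures of the same repair-deficient yeast strain.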

[2] = NCI Yeast Anticancer Drug Screen. Data for the mec2-1 strain (AID 157); conditions: S. cerevisiae mec2-1 strain, at 50.0 µM, hits give high values
Method in brief: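 Strain: mec2-1 (DNA repair/cell cycle alteration). Compound exposure, then growth measured; inhibition expressed relative to vehicle.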

[3] = NCI Yeast Anticancer Drug Screen. Data for the sgs1 mgt1 strain (AID 161);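 also: 0% = growth of cultures given vehicle only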; conditions: S. cerevisiae sgs1 mgt1 strain, at 50.0 µM, hits give high values
Method in brief: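 Inhibition of yeast growth, normalised to vehicle-treated controls, is reported for a strain bearing genetic alterations in DNA damage repair.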

[4] = NCI Yeast Anticancer Drug Screen. Data for the cln2 rad14 strain (AID 165);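 also: 0% = growth equal to vehicle treated cultures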; conditions: S. cerevisiae cln2 rad14 strain, at 50.0 µM, hits give high values
Method in brief: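 Compounds are applied to the cln2 rad14 yeast strain, and growth is then compared with that of vehicle-treated cultures to give inhibition.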

[5] = NCI Yeast Anticancer Drug Screen. Data for the bub3 strain (AID 167); conditions: S. cerevisiae bub3 mutant strain, at 50.0 µM, hits give high values
Method in brief: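 Part of a panel of yeast mutants defective in DNA damage repair or cell cycle regulation. Each strain is grown with compound, and inhibition is calculated relative to solvent-treated cultures.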

[6] = NCI Yeast Anticancer Drug Screen. Data for the mlh1 rad18 strain (AID 175); conditions: S. cerevisiae mlh1 rad18 strain growth inhibition; at 50.0 µM; hits give high values
Method in brief: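 Read-out is yeast growth inhibition, calculated against vehicle-only controls. The compound was applied to a strain engineered with DNA damage repair alterations.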

Measured: growth inhibition

Cc1nc2nncn2c(=O)[nH]1
inactive: [1] 9.35% | [2] -0.4% | [3] 31.8% | [4] 15.4% | [5] 6.1% | [6] 17.9%

CCOCCOC(=O)/C=C/c1ccccc1
inactive: [1] 17.6% | [2] -9.6% | [3] -4.35% | [4] -46.8% | [5] 8.15% | [6] -3.15%

CCOc1ccc(C(CC)c2cc3c(cc2OC)OCO3)cc1 (stereo unspecified)
inactive: [1] -1.95% | [2] -0.1% | [3] -9.35% | [4] -42.8% | [5] 6% | [6] -1.7%

Cn1cnc2ncnc(NCc3ccc(Cl)c(Cl)c3)c21
inactive: [1] -1.45% | [2] 18.9% | [3] -7.35% | [4] -21.2% | [5] 4.6% | [6] -25.1%

COc1ccc(-c2ccc(OC)cc2)cc1
inactive: [1] 2.9% | [2] -2.75% | [3] -3.8% | [4] -0.65% | [5] 21.4% | [6] 3%

CN1C[C@H]2[C@@H](C1=O)[C@H](c1ccc([N+](=O)[O-])cc1)ON2C
inactive: [1] -50.5% | [2] -72.5% | [3] -39.7% | [4] 14.9% | [5] 1.2% | [6] -33.8%

O=C(Nc1cccc(F)c1)Sc1ccc(Cl)cc1
inactive: [1] 55% | [2] 53.9% | [3] 56.1% | [4] 34% | [5] 56.4% | [6] 41%

Cc1cccc(C)c1NC(=O)Nc1cccc(O)c1
inactive: [1] -1.4% | [2] 34.8% | [3] 13.5% | [4] -4.4% | [5] 37.6% | [6] 26.4%

O=C(OC1(c2ccccc2)OC(=O)c2ccccc21)c1ccccc1C(=O)c1ccccc1 (stereo unspecified)
inactive: [1] -6.65% | [2] 2.45% | [3] -12.1% | [4] 3.45% | [5] 3.4% | [6] -25.9%

N#CC1(Cl)CC2CC1C1N=NN(c3ccccc3)C21 (stereo unspecified)
inactive: [1] -24.6% | [2] -15.3% | [3] -0.25% | [4] -58% | [5] 25.6% | [6] 0.75%

NNC(=S)N/N=C/c1ccco1
inactive: [1] -9.6% | [2] -9.7% | [3] -29.4% | [4] -19.2% | [5] -8.7% | [6] -14.2%

Cc1nc2ccccc2n1C(=O)c1c(F)c(F)c(F)c(F)c1F
inactive: [1] -35.9% | [2] -17.6% | [3] -28.6% | [4] -18.7% | [5] -9.8% | [6] -18.9%

COc1ccc2nc3cc(Cl)ccc3c(NCCC3CCCN4CCCCC34)c2c1 (stereo unspecified)
inactive: [1] 33% | [2] 26.4% | [3] 14.6% | [4] 21.6% | [5] 12.4% | [6] 33%

Cn1ncc2c(=O)[nH]c(NN)nc21
inactive: [1] -8.35% | [2] -4.45% | [3] -4.8% | [4] -17.8% | [5] -0.95% | [6] -1.95%

CC(C)(CO)N=Cc1ccc(Cl)c(Cl)c1
inactive: [1] 2.35% | [2] -13.2% | [3] -16.5% | [4] -3.1% | [5] -11.5% | [6] -24.6%

C[Si](C)(CCCOC(N)=O)COC(N)=O
inactive: [1] -15.2% | [2] -6.55% | [3] -18.4% | [4] -4.1% | [5] 4.8% | [6] -18.9%

CC1C=C(OC(=O)c2ccccc2)C(=O)C(n2cc(F)c(=O)n(C(=O)c3ccccc3)c2=O)O1 (stereo unspecified)
inactive: [1] 43.2% | [2] 47.3% | [3] 68.7% | [4] 0.1% | [5] -1.25% | [6] 15.6%

CCOC(=O)CC(C)CCO (stereo unspecified)
inactive: [1] 5.4% | [2] -5.8% | [3] -11.4% | [4] -0.2% | [5] -0.3% | [6] -8.9%

O=C(c1ccccc1)C(O)(c1ccccc1)C1CCCC/C1=N\N(c1ccccc1)c1ccccc1 (stereo unspecified)
inactive: [1] 37% | [2] 31.4% | [3] 29.9% | [4] 32.7% | [5] -20.4% | [6] 37.3%

CN(C)CCCNC(=O)N/N=C\c1cccc2ccccc12
inactive: [1] -2.9% | [2] -24% | [3] -17.4% | [4] 14.8% | [5] -4% | [6] -6.45%

c1ccc(N=C2N=c3ccccc3=C2c2c(Nc3ccccc3)[nH]c3ccccc23)cc1
inactive: [1] 20.4% | [2] 5.5% | [3] -4.35% | [4] -27.1% | [5] -4.7% | [6] 17.6%

OCCNc1ncnc2nc[nH]c12
inactive: [1] -17.9% | [2] -3.5% | [3] -12.5% | [4] 65.5% | [5] -46.5% | [6] 2.5%

CCOc1ccc2ccccc2c1N
inactive: [1] 44% | [2] 15.4% | [3] 24.3% | [4] 4.8% | [5] 51.7% | [6] 46.7%

O=[N+]([O-])c1cc(Br)ccc1P(=O)(O)O
inactive: [1] 9.25% | [2] 8.8% | [3] -1.25% | [4] 7.85% | [5] 16.9% | [6] -4.95%

CC(C)OC(=O)CO
inactive: [1] 29.6% | [2] 3.55% | [3] 14.2% | [4] 12.2% | [5] 10.5% | [6] 13.2%

CCCCCCCCCCCC(=O)NC(=S)Nc1ccc(C(=O)OCC)cc1
inactive: [1] 29.9% | [2] 31.9% | [3] 57.9% | [4] 1.35% | [5] 29.4% | [6] 45.4%

CC(=NCCN(CCN=C(C)c1c(O)cc(C)oc1=O)CCN=C(C)c1c(O)cc(C)oc1=O)c1c(O)cc(C)oc1=O
inactive: [1] 22.4% | [2] -4.3% | [3] 1.8% | [4] 11.4% | [5] 6.3% | [6] 21.8%

COc1ccc(-c2nc(N)nc3c2CN(CCCC(=O)O)C3=O)cc1
inactive: [1] -4.65% | [2] 30.3% | [3] -4.25% | [4] -30.8% | [5] 9.3% | [6] -10.4%

CCC(CCC(=O)O)C1CCCCC1 (stereo unspecified)
inactive: [1] 29.1% | [2] 20.9% | [3] 31.1% | [4] 45.9% | [5] 46.1% | [6] 13.2%

Cc1cccc(Cl)c1NC(=O)COc1ccc(Cl)cc1
inactive: [1] 5.75% | [2] 5.75% | [3] 38.2% | [4] 1.65% | [5] 30.9% | [6] 26.2%

CCCC1CCCCC1O (stereo unspecified)
inactive: [1] -9.55% | [2] -38.8% | [3] -24.4% | [4] 7.15% | [5] -24.2% | [6] -6.95%

CC1(C)CC2(C)CC1CC2O (stereo unspecified)
inactive: [1] 3.5% | [2] 9.6% | [3] -1.95% | [4] 14.8% | [5] 3.85% | [6] -25.4%

C[N+]1(CCC(=O)c2ccco2)CC2CCC(CC2)C1 (stereo unspecified)
inactive: [1] 3.9% | [2] -18.1% | [3] -37.1% | [4] -24.9% | [5] -68.7% | [6] 0.45%

COc1ccc(N=C2C(=Nc3ccc(OC)cc3)N(S(=O)(=O)c3ccccc3)C(=S)N2c2ccc(OC)cc2)cc1
inactive: [1] -11.8% | [2] -35% | [3] -35.5% | [4] -23.9% | [5] 0.2% | [6] -26.1%

c1ccc2c(c1)CCCN2c1ncnc2ccccc12
inactive: [1] -10.2% | [2] -8.45% | [3] -2.8% | [4] -62.6% | [5] 15.6% | [6] -7.4%

CCCCc1nc(CCCC)nc(CCCC)n1
inactive: [1] -6.75% | [2] -14.2% | [3] -12.8% | [4] -2.45% | [5] -2.8% | [6] 1.15%

CCCCCCCCCCCCCCCCS(=O)(=O)N/N=C(/c1ccc(OC)c(OC)c1)N1CCCCC1
inactive: [1] -24.9% | [2] -28.8% | [3] 8.6% | [4] 1.45% | [5] -18.1% | [6] -7%

ClC1=CC(Cl)=C2N=C(N3CCCC3)N=C3N=C(N4CCCC4)N=C1N32
inactive: [1] -15.2% | [2] -5.45% | [3] -19.7% | [4] -10.6% | [5] 1.6% | [6] 4.55%

O=C(NC(c1ccccc1)C(O)c1ccccc1)C(Cl)Cl (stereo unspecified)
inactive: [1] -5.45% | [2] -14.8% | [3] -1.95% | [4] -4.65% | [5] -0.75% | [6] 2.65%

O=C(NCc1ccco1)Nc1ccc(Cl)cc1
inactive: [1] -29.5% | [2] -0.8% | [3] 0.6% | [4] -51.4% | [5] 14.5% | [6] -2.7%

COc1cc(NS(=O)(=O)c2ccc(C)cc2)c2nccnc2c1
inactive: [1] 14.1% | [2] 15.7% | [3] 18.6% | [4] -3.35% | [5] 11.9% | [6] 29.6%
